# High-throughput results from PubChem BioAssay.
# TEAD-YAP inh: TEAD-YAP interaction inhibition, primary screen, TEAD-YAP interaction inhibitor project, luminescence, HEK-TIYL cells; TEAD-Gal4/YAP UAS-luciferase luminescence; inhibition, % at 9.12 µM; 640,000 tested, 1.4% active; in the data active = inhibition above about 32%
# FBW7 act: FBW7 E3 ligase activators, primary screen, biochemical, AlphaScreen, human; AID 1259310, 2017; 650,000 tested, 0.13% active; normalized activity (activation), % at 26.1 µM; AlphaScreen FBW7–phospho-cyclin E peptide binding, activator screen; in the data active = normalized activity above about 1.9%;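 also: purified mutant Fbw7 with reduced substrate affinity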
# Target sequence (Q969H0 whole entry, looked up): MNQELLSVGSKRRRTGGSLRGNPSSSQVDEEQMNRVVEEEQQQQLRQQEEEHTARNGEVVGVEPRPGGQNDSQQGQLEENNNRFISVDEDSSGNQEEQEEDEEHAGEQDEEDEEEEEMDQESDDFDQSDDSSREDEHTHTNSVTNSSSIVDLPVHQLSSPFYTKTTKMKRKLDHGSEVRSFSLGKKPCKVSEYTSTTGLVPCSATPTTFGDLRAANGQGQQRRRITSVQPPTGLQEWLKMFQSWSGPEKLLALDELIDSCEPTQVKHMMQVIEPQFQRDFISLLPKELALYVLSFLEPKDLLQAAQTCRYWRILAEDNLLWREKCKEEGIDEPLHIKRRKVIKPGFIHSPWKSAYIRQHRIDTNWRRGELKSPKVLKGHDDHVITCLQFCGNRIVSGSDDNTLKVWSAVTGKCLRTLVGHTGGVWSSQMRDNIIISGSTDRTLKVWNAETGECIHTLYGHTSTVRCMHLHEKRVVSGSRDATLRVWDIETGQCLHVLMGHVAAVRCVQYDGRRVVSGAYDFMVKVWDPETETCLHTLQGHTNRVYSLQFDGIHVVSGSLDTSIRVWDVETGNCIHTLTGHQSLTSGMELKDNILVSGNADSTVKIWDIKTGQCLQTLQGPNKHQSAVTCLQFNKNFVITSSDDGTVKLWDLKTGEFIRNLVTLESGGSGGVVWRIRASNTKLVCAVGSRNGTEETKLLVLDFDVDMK
# MITF primary: MITF inhibitors, primary screen, biochemical, AlphaScreen, human. 650,000 tested, 0.91% active. AlphaScreen MITF homodimerization, bead proximity signal. inhibition, % at 2.6 µM; in the data active = inhibition above about 50%
# GPR151 ag: activators of human GPR151, primary screen, cell-based, PathHunter beta-arrestin, luminescence; PathHunter beta-arrestin GPR151 cells; activation, % at 11.2 µM; 650,000 tested, 1% active; in the data active = activation above about 4.9%
# GPR151 confirm: GPR151 activators, triplicate retest, confirmation, cell-based, PathHunter beta-arrestin, luminescence | activation, % at 11.2 µM | 6,700 tested, under 10 active | GPR151 PathHunter beta-arrestin cells, 90 min; % of EA-reagent control over plate median | shares compounds with GPR151 ag;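 active = mean percent activation across replicates above the confirmation screen cutoff of 4.91%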
# GPR119 counter: GPR119 activators in beta-arrestin cells, counter-screen for GPR151 activator project, cell-based, PathHunter beta-arrestin, luminescence, triplicate; shares compounds with GPR151 ag; 90 min; 0 = compound-well median, 100 = enzyme-acceptor control; activation, % at 11.2 µM; 6,700 tested, 0.3% active; AID 1508611, 2020;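 active = mean percent activation in the counterscreen above 29.09%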;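 also: counterscreen on off-target GPR119 to flag nonselective hits from the GPR151 activator screen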
# Hits are given with their value; - = inactive; . = not tested or not shown; ! = repeats disagree. Only some compounds are listed: those with a hit (about 3.5% of all), similar ones and a draw of the others.
SMILES,TEAD-YAP inh,FBW7 act,MITF primary,GPR151 ag,GPR151 confirm,GPR119 counter
Cc1ccc(OCc2ccc(C(=O)NNC(=S)NCC3CCCO3)o2)c([N+](=O)[O-])c1 (stereo unspecified),-,-,-,5.8,-,-
COCCNC(=O)CN1C(=O)COc2ccc(Cl)cc21,-,-,-,7.8,-,-
Brc1ccc2nc(-c3c[nH]c4ccccc34)cn2c1,-,-,-,7.1,-,-
CN(C)/C=C1\N=C(c2ccccc2F)OC1=O,-,-,-,6.9,-,-
O=C(NCc1ccc(F)cc1)c1ccc(N2CCN(c3ccccn3)CC2)c([N+](=O)[O-])c1,-,-,-,-,.,.
Cc1cc(C(=O)N/N=C\c2ccc(Cl)cc2Cl)c(C)o1,-,-,-,-,.,.
CCOC(=O)N1CC=C2C(C#N)=C(N)C(C#N)=C(c3cccs3)C2C1 (stereo unspecified),-,-,-,-,.,.
CC(=O)Nc1ccc(S(=O)(=O)Nc2ccc(C(F)(F)F)cc2[N+](=O)[O-])cc1,-,-,-,7.8,-,-
CCNC(=O)c1ccc(CN2CCN(c3ccccc3)CC2)cc1,-,-,-,-,.,.
CCOC(=O)CSc1nnc(CNC(=O)c2ccc(OC)cc2)n1CC,-,-,-,-,.,.
Cc1nc2nc(CNC(=O)OC(C)(C)C)nn2c(C)c1CCC(=O)NCc1ccccc1,-,-,-,-,.,.
Cc1nonc1NC(=O)CSc1nc(Cc2ccccc2)nc2ccccc12,-,-,-,10,-,-
COc1ccc(C(=O)c2sc3nc(C)cc(-c4cccs4)c3c2N)cc1OC,-,-,-,6.9,-,-
CSc1ccc(CNc2ncc(-c3cccc([N+](=O)[O-])c3)n2C)cc1,-,-,-,-,.,.
CCOC(=O)CSc1nc2ccc(NC(=O)CSCC(=O)Nc3ccccc3)cc2s1,-,-,-,4.9,-,-
COc1ccc(OC)c(NC(=O)c2sc3ncn(CC(=O)Nc4ccc(C(C)C)cc4)c(=O)c3c2C)c1,-,-,-,-,.,.
Cc1cc(C)c(S(=O)(=O)Nc2ccc(O)c(C(=O)O)c2)cc1C,-,-,-,10,-,-
COC(=O)C(CCSC)NC(=O)c1ccc(Cl)cc1Cl (stereo unspecified),-,-,-,9.7,-,-
O=S(=O)(NCC1COc2ccccc2O1)c1ccc(F)cc1F (stereo unspecified),-,-,-,-,.,.
Cc1ncc(-c2ccc(F)cc2)c(C2CCCN(Cc3ncc[nH]3)C2)n1 (stereo unspecified),-,-,-,-,.,.
COc1ccc(C(=O)Nc2c(C)csc2C(=O)O)cc1,-,-,-,4.9,-,-
CC1(C)C(=O)NC2CCCCC2N1C(=O)CCl (stereo unspecified),-,-,-,5.3,-,-
CC(C)(C)OC(=O)NCC(=O)N1CCC(Nc2ccnc(Nc3ccc(S(N)(=O)=O)cc3)n2)CC1,-,-,-,-,.,.
O=C(CN1C(=O)C2C3CCC(C3)C2C1=O)Nc1ccc(-c2ccccc2)cc1 (stereo unspecified),-,-,-,-,.,.
Cc1ccc(NC(=O)C(=O)NCC(c2ccc3c(c2)OCO3)N2CCN(C)CC2)c(C)c1 (stereo unspecified),-,-,-,6.5,-,-
SMILES,TEAD-YAP inh,FBW7 act,MITF primary,GPR151 ag,GPR151 confirm,GPR119 counter
Cc1ccc(N2CC(NC(=O)NCc3ccco3)CC2=O)cc1C (stereo unspecified),-,-,-,5.8,-,-
COc1ccc(/C=C2\C(=O)Nc3ccc(Br)cc32)cc1,-,-,-,-,.,.
CN(C(=O)Cc1ccccc1)N(C)C(=O)Cc1ccccc1,-,-,-,5.0,-,-
Cc1nn(C(C)C(=O)N2CCC(C(N)=O)CC2)c(=O)c2c1sc1ccccc12 (stereo unspecified),-,-,-,-,.,.
CCNC(=O)c1sc2cc(C)ccc2c1Cl,-,-,-,6.4,-,-
CCn1c(C(=O)O)c(CNCCc2ccccc2OC)c2ccc(OC)cc21,-,-,-,-,.,.
O=C(NC1CCCCC1)c1cc2nc(-c3ccccc3)cc(C(F)(F)F)n2n1,-,-,-,-,.,.
N#Cc1c(N2CCCC2)nc(-c2ccccc2)c2c1CCCC2,-,-,-,-,.,.
COCC1CCCCN1C(=O)CC1(c2ccccc2)CC(=O)N(CCc2ccccn2)C1=O (stereo unspecified),-,-,-,5.4,-,-
CN(CC(=O)N1CCC(Cc2ccccc2)CC1)S(=O)(=O)c1ccc2ccccc2c1,-,-,-,5.7,-,-
O=Cc1ccccc1-c1ccc(NCCc2ccccn2)nc1,-,-,-,-,.,.
COc1ccccc1NC(=O)CSc1nc2ccsc2c(=O)n1-c1ccc(Cl)cc1,-,-,-,5.6,-,-
CCNc1nc(N)nc(Sc2ccc(C(=O)OC)cc2)n1,-,-,-,-,.,.
Cc1ccc(-n2nnnc2-c2nc3ccccc3s2)cc1,-,-,-,-,.,.
O=c1c(O)c(-c2ccc(O)c(O)c2)oc2cc(O)ccc12,-,-,-,-,.,.
O=C(CCC(=O)OCC(=O)c1ccc(Cl)c(Cl)c1)Nc1ccccc1,-,-,-,5.5,-,-
COCCNC(=O)Cc1ccc(F)cc1,-,-,-,5.4,-,-
CC(=O)c1cccc(Nc2c(-c3ccc(C(C)C)cc3)c(=O)c2=O)c1,-,-,-,-,.,.
CCCn1cnc2cc(NCc3cc(OC)c(OC)c(OC)c3)ccc21,-,-,-,-,.,.
COc1cccc(CN(C(=O)/C=C/c2ccc(Cl)cc2)C2CCS(=O)(=O)C2)c1 (stereo unspecified),-,-,-,6.9,-,-
COc1ccc(/C=N/n2c(SC)nnc(C(C)(C)C)c2=O)cc1OC,-,-,-,6.2,-,-
CCCNc1nc(-c2ccc(N3CCOCC3)nc2)nc2c1ncn2Cc1ccc(C(F)(F)F)cc1,-,-,-,-,.,.
Cc1ccc(-n2ncc3c(SCC(=O)Nc4ccc(C(N)=O)cc4)ncnc32)c(C)c1,-,-,-,5.3,-,-
CCC(Oc1ccccc1)c1nnc(NC(=O)Cc2ccccc2)s1 (stereo unspecified),-,-,-,27.9,-,-
COc1cccc(/C=N/NC(=O)COc2ccc3ccccc3c2)c1,-,-,-,-,.,.
COc1cc(CN2CCN(C(=O)c3ccccc3)CC2)cc(OC)c1O,-,-,-,-,.,.
Cc1cnc(-c2c(C)noc2C)nc1NCCc1ccc(O)cc1,-,-,-,-,.,.
